Bioassay records from PubChem BioAssay.
CYP2C9 inh: human CYP2C9 inhibition. inhibition, % at 5 µM. CYP2C9 Supersomes, luciferin-H conversion, luminescence. 96,000 compounds, 20% hits;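 active = blocking of liver enzyme CYP2C9 beyond about 50% at 5 µM, limit read from the data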
Target sequence (P11712 whole entry, looked up): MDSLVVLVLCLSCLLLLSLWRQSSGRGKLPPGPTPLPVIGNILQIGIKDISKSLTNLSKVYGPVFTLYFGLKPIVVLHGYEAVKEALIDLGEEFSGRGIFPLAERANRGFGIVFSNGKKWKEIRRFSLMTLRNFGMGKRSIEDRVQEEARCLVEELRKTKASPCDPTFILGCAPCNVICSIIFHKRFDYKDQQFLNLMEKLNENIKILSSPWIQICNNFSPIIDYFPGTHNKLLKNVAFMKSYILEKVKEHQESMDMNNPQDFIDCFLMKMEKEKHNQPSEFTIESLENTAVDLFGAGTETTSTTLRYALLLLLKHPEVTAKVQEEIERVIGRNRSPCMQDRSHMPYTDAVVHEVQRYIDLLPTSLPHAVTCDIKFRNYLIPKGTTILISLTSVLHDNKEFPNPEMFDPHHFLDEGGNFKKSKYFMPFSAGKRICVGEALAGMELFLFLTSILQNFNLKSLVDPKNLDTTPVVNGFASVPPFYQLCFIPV
CYP2C9 act: activators of human CYP2C9. AID 1024. recombinant CYP2C9, luciferin-H conversion, luminescence; active compounds read high; factor 1 = untreated enzyme, 0 = blocked. P11712. 96,000 compounds, 1.4% hits. activation factor at 5 µM;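 active = activation factor of 2 or more for CYP2C9 at a 5 µM dose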;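 also: 0 = sulfaphenazole-blocked wells and 1 = vehicle-only wells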
CYP2C19 inhib: human CYP2C19 inhibition. P33261. CYP2C19 Supersomes, luciferin-H EGE luminescence, 30 min. inhibition, % at 5 µM. 96,000 compounds, 21% hits;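 active = CYP2C19 inhibition above a set limit at 5 µM in the primary screen, cut at about 50% in these data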;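 also: plate controls were negative control wells for no effect and 2.5 mM tranylcypromine positive control for full effect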
CYP2C19 act: increases human CYP2C19 enzyme activity; activation factor at 5 µM; recombinant CYP2C19, luciferin-H EGE luminescence; active compounds read high; 0 = fully inhibited enzyme, 1 = untreated enzyme; P33261; AID 1025; 96,000 tested, under 10 active;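 active = activation factor of at least 2 at 5 µM in the primary screen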;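 also: 0 = wells with 2.5 mM tranylcypromine and 1 = vehicle-only wells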
PostGolgi yeast: growth inhibition of a yeast mutant, post-Golgi transport screen | post-Golgi transport phenotypic cell assay | inhibition, % at 10 µM | 98,000 compounds, 0.9% hits | AID 739;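 also: yeast cells grown in 1536-well plates; yeast grown about 18 h at 30C before absorbance read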
PostGolgi ctrl: yeast control strain growth, post-Golgi counter-screen. inhibition, % at 10 µM. 98,000 compounds, 5% hits. efflux-deficient yeast background strain, growth absorbance A615, 16 h. AID 738
* marks the source's active call; other numbers are inactive results; . = no result given. Rows were chosen to be rich in hits. Some 32% of all compounds tested hit in one or more screens of this group. Rule as the data show it, unless noted: active = inhibition above about 30%; inactive = the rest.

SMILES | CYP2C9 inh | CYP2C9 act | CYP2C19 inhib | CYP2C19 act | PostGolgi yeast | PostGolgi ctrl
CCOC(=O)N1CCC(NC(=O)C2CCN(c3ccc(N4CCOCC4)nn3)CC2)CC1 | 8.1 | 0.9 | -0.5 | 1 | -4.6 | 36.4*
CCCCn1ccnc1C(=O)c1cccc(S(=O)(=O)N2CC(C)CC(C)C2)c1 (stereo not drawn) | 90.2* | 0.1 | 79.1* | 0.2 | -8.5 | 10.4
O=C(Cc1ccccc1)N1CCc2ccccc21 | 26.0 | 0.7 | 82.4* | 0.2 | -5.3 | 2.6
COc1cc(NC(=S)Nc2ccc(S(=O)(=O)N3CCOCC3)cc2)cc(OC)c1OC | 16.1 | 0.8 | 0.7 | 1 | -0.7 | 9.7
COC(=O)c1cc(-c2ccc(Br)cc2)n[nH]1 | 16.6 | 0.8 | 69.4* | 0.3 | -6.2 | -0.3
Cc1cc(C)c(C(=O)C2OC(=O)C(C)(C)C(=O)C2(C)C)c(C)c1 (stereo not drawn) | 89.5* | 0.1 | 91.9* | 0.1 | -8.6 | 2.6
CCOC(=O)C1CCN(c2c(N3CCN(c4ccccc4OC)CC3)c(=O)c2=O)CC1 | 6.6 | 0.9 | -2.8 | 1 | 2.4 | -1.1
Cc1ccc(C(=O)C(C)OC(=O)C2CC(=O)N(C3CCCCC3)C2)cc1 (stereo not drawn) | 13.1 | 0.9 | -0.2 | 1 | 3.7 | 1.2
CCn1c(COc2ccc(C)cc2)nnc1SCc1nc2ccccc2[nH]1 | 45.0 | 0.6 | 29.0 | 0.7 | -1.1 | 8.2
CCn1nnnc1-c1ccc(OC)c(S(=O)(=O)Nc2ccc(C)c(C)c2)c1 | 62.1* | 0.4 | 48.7 | 0.5 | -4.2 | 29.2
CC(=O)N1CCc2cc(Br)cc(S(=O)(=O)NCC3CCCO3)c21 (stereo not drawn) | -5.0 | 1.1 | 24.5 | 0.8 | 3.3 | 1.7
O=C(COc1ccc(Cl)cc1)NCc1nnc(SCC(=O)NC2CCCC2)o1 | -70.6 | 1.7 | -12.6 | 1.1 | -0.6 | 1.7
CCOC(=O)N1CCN(C(=O)CSc2nc3c(cnn3-c3ccccc3)c(=O)[nH]2)CC1 | 67.0* | 0.3 | 22.1 | 0.8 | -10.6 | 21.9
COc1cccc(-n2c(Cc3cc(=O)[nH]c(=O)[nH]3)nnc2SCC(=O)N2CCCCC2)c1 | -18.9 | 1.2 | 2.0 | 1 | -5.2 | 12.9
Cc1ccccc1Cn1c(=O)n(CCCC(=O)NCc2ccco2)c(=O)c2sccc21 | 93.5* | 0.1 | 89.3* | 0.1 | -5.7 | 11.0
O=C1CCCN1CN(C(=O)c1ccccc1)c1ccc(F)cc1 | -6.3 | 1.1 | -12.8 | 1.1 | -2.5 | 6.5
COc1ccccc1NS(=O)(=O)c1ccc(NC(C)=O)cc1 | -72.6 | 1.7 | 93.0* | 0.1 | 0.3 | 10.4
N#CC1(P(=O)(c2ccccc2)c2ccccc2)CC1 | -1.3 | 1 | -15.5 | 1.2 | . | 6.7
COc1ccc(S(=O)(=O)n2ccc(-c3ccc(OCCN(C)c4ccccn4)cc3)n2)cc1 | 57.2* | 0.4 | 25.7 | 0.7 | -11.3 | 1.0
COC(=O)CNC(=O)c1c(-c2c(Cl)cccc2Cl)noc1C | 58.3* | 0.4 | 47.5 | 0.5 | -0.1 | 5.2
CC(N=C1NS(=O)(=O)c2ccccc21)C(=O)NCc1ccc2c(c1)OCO2 (stereo not drawn) | 86.4* | 0.1 | 58.1* | 0.4 | 3.8 | -1.2
COC(=O)c1cn(-c2ccccc2)nc1C(=O)OC | -0.8 | 1 | 7.4 | 0.9 | -4.2 | -0.4
Cc1cc(Cl)ccc1Oc1ncc(-c2ccc(Cl)cc2)cn1 | 3.3 | 1 | 23.6 | 0.8 | -11.9 | 14.8
COc1cccc(OCCn2cc(C(=O)c3ccco3)c3ccccc32)c1 | 98.4* | 0 | 86.0* | 0.1 | -3.6 | 28.2
Cc1occc1C(=O)NC1CCCc2ccccc21 (stereo not drawn) | 47.1 | 0.5 | 70.9* | 0.3 | -1.6 | 1.8
SMILES | CYP2C9 inh | CYP2C9 act | CYP2C19 inhib | CYP2C19 act | PostGolgi yeast | PostGolgi ctrl
CC1=CC(C)=Nc2ccc(C)cc2N1 | -11.3 | 1.1 | -10.5 | 1.1 | -7.3 | 6.6
CCn1nc(C(=O)OCC(=O)c2c[nH]c3ccccc23)c2ccccc2c1=O | 71.9* | 0.3 | 32.4 | 0.7 | -6.7 | 7.0
Cc1ccc(SCCNC(=O)c2cccc([N+](=O)[O-])c2C)cc1 | 30.1 | 0.7 | 23.4 | 0.8 | 8.8 | 26.3
CCC1SC2=NC(C)=C(C(=O)OC)C(c3cccs3)N2C1=O (stereo not drawn) | 44.3 | 0.6 | 90.4* | 0.1 | 4.2 | 9.1
Cc1ccc(CN2C(=O)/C(=C3\SC(N4CCOCC4)=NC3=O)c3cc(Br)ccc32)cc1 | 40.7 | 0.6 | 1.9 | 1 | . | .
COc1ccccc1NC(=O)C1=C(C)Nc2nc(CCCO)nn2C1c1cccnc1 (stereo not drawn) | -8.4 | 1.1 | 3.3 | 1 | 6.8 | 8.8
COc1ccc(C2=NOC(C(=O)NCCN3CCOCC3)C2)cc1 (stereo not drawn) | -14.7 | 1.1 | -11.3 | 1.1 | -3.4 | -2.0
O=C(NC1CC1)C1CCCN1S(=O)(=O)c1ccc2ccccc2c1 (stereo not drawn) | -80.1 | 1.8 | 43.2 | 0.6 | -3.1 | 3.2
COc1ccc(S(=O)(=O)N(CC(=O)O)c2ccccn2)cc1 | -15.4 | 1.2 | -14.2 | 1.1 | -4.5 | -5.8
CC(Oc1ccccc1)C(=O)OCC(=O)NC(=O)NCc1ccco1 (stereo not drawn) | 52.3* | 0.5 | 9.6 | 0.9 | 0.0 | 6.8
COc1ccc(N(C(=O)C2CCCCC2)C2C=CS(=O)(=O)C2)c(OC)c1 (stereo not drawn) | 15.2 | 0.8 | 21.1 | 0.8 | -1.7 | -1.6
CC(/C=C1\SC(=S)N(NC(=O)c2ccc(C)cc2)C1=O)=C\c1ccccc1 | 61.2* | 0.4 | 18.3 | 0.8 | 13.8 | 20.0
CCc1ccccc1S(=O)(=O)Cc1ccc(C(=O)N2CCN(c3ccccc3OC)CC2)o1 | 95.8* | 0 | 91.3* | 0.1 | -2.5 | 8.0
COc1ccc(NC(=O)Cc2nn(C)c(=O)c3ccccc23)c2ncccc12 | 11.4 | 0.9 | 3.8 | 1 | . | .
COC(=O)COc1ccc(S(=O)(=O)N2CCOCC2)cc1C | -10.6 | 1.1 | 17.5 | 0.8 | 15.5 | -0.3
CCCN1Cc2cccc(C(=O)NCc3cccs3)c2C1=O | 52.0* | 0.5 | 73.3* | 0.3 | 20.8 | 17.4
CN1c2ccsc2C(O)=C(C(=S)Nc2ccccc2)S1(=O)=O | 78.4* | 0.2 | 12.5 | 0.9 | -2.1 | 3.3
COCCN1Cc2cccc(C(=O)NC(C)c3cccs3)c2C1=O (stereo not drawn) | 28.4 | 0.7 | 63.3* | 0.4 | -4.2 | 0.5
Cc1cc2oc(=O)cc(CN3CCCCC3)c2cc1C(C)C | 32.3 | 0.7 | 7.4 | 0.9 | -6.3 | 8.2
CC/C(CC(C)(C)c1ccccc1)=N\O | 25.0 | 0.8 | 78.6* | 0.2 | -0.9 | 12.3
